Experimental data from PubChem BioAssay (NCI).
The panel holds about 79,000 compounds, 15% with a hit somewhere; the sample as a whole holds those more often. The source made the active and inactive calls. No stated cut-off is given here; in the data, active means growth inhibition above about 70%; inactive means the rest.

What was measured:
[1] = NCI Yeast Anticancer Drug Screen. Data for the rad50 strain (AID 155);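 further: 0% = growth of vehicle-only cultures of the same strain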; conditions: S. cerevisiae rad50 strain growth inhibition; at 50.0 µM; active compounds read high
Procedure, shortened: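 Compounds were tested on a yeast strain with an engineered DNA damage repair alteration; the reported value is growth inhibition normalised to vehicle treatment.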

[2] = NCI Yeast Anticancer Drug Screen. Data for the mec2-1 strain (AID 157); conditions: S. cerevisiae mec2-1 strain, at 50.0 µM, active compounds read high
Procedure, shortened: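 Test agents were screened against the mec2-1 yeast strain, with defined DNA repair or cell cycle alteration. Growth was scored as inhibition against vehicle-only controls.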

[3] = NCI Yeast Anticancer Drug Screen. Data for the sgs1 mgt1 strain (AID 161);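 further: 0% = growth of cultures given vehicle only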; conditions: S. cerevisiae sgs1 mgt1 strain, at 50.0 µM, active compounds read high
Procedure, shortened: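 Test agents were incubated with a DNA-repair-mutant yeast strain. Growth was then read and compared against vehicle-treated controls.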

[4] = NCI Yeast Anticancer Drug Screen. Data for the cln2 rad14 strain (AID 165);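 further: 0% = growth equal to vehicle treated cultures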; conditions: S. cerevisiae cln2 rad14 strain, at 50.0 µM, active compounds read high
Procedure, shortened: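 Growth of compound-exposed yeast (cln2 rad14 genotype) measured and expressed as inhibition relative to vehicle.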

[5] = NCI Yeast Anticancer Drug Screen. Data for the bub3 strain (AID 167); conditions: S. cerevisiae bub3 mutant strain, at 50.0 µM, active compounds read high
Procedure, shortened: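 Growth of a checkpoint-deficient yeast mutant is measured after compound exposure. Values represent inhibition relative to vehicle.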

[6] = NCI Yeast Anticancer Drug Screen. Data for the mlh1 rad18 strain (AID 175); conditions: S. cerevisiae mlh1 rad18 strain growth inhibition; at 50.0 µM; active compounds read high
Procedure, shortened: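 In this whole-cell yeast screen, a strain with altered DNA damage repair is challenged with compound, and its growth is measured against matched vehicle-treated controls.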

Measured: growth inhibition

Cc1ccc(-c2c(C#N)c(-c3ccccc3)n(NS(=O)(=O)c3ccccc3)c(=O)c2C#N)cc1
inactive: [1] 42.1% | [2] 49.8% | [3] 47.1% | [4] 51.2% | [5] 49.6% | [6] 51.1%

Cc1cc2c(cc1Cl)SC(NNc1cnc3ccccc3n1)=NS2(=O)=O
inactive: [1] 23.3% | [2] 21.6% | [3] 35.7% | [4] 20.2% | [5] 19.1% | [6] 4.8%

C[CH2][Ge]([CH2]C)[CH2]C.C[CH2][Ge]([CH2]C)[CH2]C
inactive: [1] 6.5% | [2] 0.35% | [3] -2.45% | [4] -25.4% | [5] 0.9% | [6] -3%

O=C(Nc1nc2c(ncn2C2OC(CO)C(O)C2O)c(=O)[nH]1)c1ccccc1 (stereo unspecified)
inactive: [1] 2.45% | [2] -26.9% | [3] -20.2% | [4] 11.6% | [5] 12.7% | [6] 15.6%

N#Cc1cn(Cc2ccccc2)c2ccccc2c1=O
inactive: [1] -0.3% | [2] -3.15% | [3] 3.95% | [4] 47.9% | [5] 7.3% | [6] 1.15%

NC(=N\C1=NCCN1)/C(N)=N/C1=NCCN1
inactive: [1] -13.4% | [2] 5.35% | [3] -1.35% | [4] -29.5% | [5] -2.3% | [6] -13.2%

CCCN(CCCC(NC(C)=O)C(=O)NCc1ccccc1)C(=O)NC (stereo unspecified)
inactive: [1] -11.1% | [2] -18.8% | [3] -28.4% | [4] 1.2% | [5] -4.65% | [6] -45.3%

Cc1cccc(C(=O)c2ccccc2Cc2cccc3ccccc23)c1C
inactive: [1] 5.1% | [2] -6.8% | [3] 7.2% | [4] -6.45% | [5] 9.5% | [6] -15.5%

O=c1[nH]c(-c2ccc(Cl)cc2)cs1
inactive: [1] -1.25% | [2] -14.8% | [3] -7% | [4] -5.65% | [5] -19.9% | [6] -16.1%

CCCCCCCCCCC/C(C)=N/Nc1ccc([N+](=O)[O-])cc1[N+](=O)[O-]
inactive: [1] 5.65% | [2] -5.15% | [3] 2.15% | [4] 11.8% | [5] -0.2% | [6] -13%

COc1cc([N+](=O)[O-])ccc1NC(=O)Nc1c(C)n(C)n(-c2ccccc2)c1=O
inactive: [1] -17.1% | [2] 1.75% | [3] -8.3% | [5] 0.15% | [6] 6.25%
active: [4] 92.6%

C=CCCNC(=S)S
inactive: [1] -1.15% | [2] 11.7% | [3] 6.1% | [4] -2.9% | [5] 4% | [6] -3.4%

COC1(OC)C2(Cl)C3=CCCC=C3C1(Cl)C(Cl)=C2Cl
inactive: [1] 27.5% | [2] 9.45% | [3] 11.7% | [4] 29.8% | [5] 15.6% | [6] -6.65%

COc1ccc(N=C2C(=Nc3ccc(OC)cc3)N(c3ccc(OC)cc3)C(=S)N2C)cc1
inactive: [1] 19% | [2] -7.1% | [3] -39% | [4] -12% | [5] -7.65% | [6] 13.5%

C=CC(OC(=O)/C=C/C)OC(=O)/C=C/C
inactive: [1] 16.9% | [2] 0.85% | [3] 6.8% | [4] 12.6% | [5] 20.1% | [6] 21.6%

CCCCS(=O)(=O)C1CCCC1=O (stereo unspecified)
inactive: [1] -3.5% | [2] 5.5% | [3] -2.55% | [4] -7.1% | [5] 1.45% | [6] 1.9%

CCOC(=O)C1SCSCC1=O (stereo unspecified)
inactive: [1] -1.1% | [2] -1.7% | [3] -5.55% | [4] -30.2% | [5] -20.6% | [6] 6%

Nc1[nH]c(=O)nc2nc(I)[nH]c12
inactive: [1] 5.05% | [2] 2.75% | [3] 22.7% | [4] -17.2% | [5] 22.9% | [6] 3.35%

Clc1ccc(N[P+](c2ccccc2)(c2ccccc2)c2ccccc2)cc1.[Cl][Fe]([Cl])([Cl])[Cl]
inactive: [1] 39.3% | [2] 12% | [3] 45.4% | [4] 5% | [5] 5.8% | [6] 17.8%

O=C1c2ccccc2C(=O)N1c1cccc([N+](=O)[O-])c1
inactive: [1] 0.5% | [2] 15.9% | [3] 16.4% | [4] -44.6% | [5] 26.4% | [6] 7.05%

CC(NC(=O)C(N)CC(=O)O)NC(=O)N(C)C(C)(C)C (stereo unspecified)
inactive: [1] -8.5% | [2] 1.75% | [3] 2.1% | [4] 2.65% | [5] 25.4% | [6] -44.2%

Cc1cccc(CCSCCc2cccc(C)[n+]2[O-])[n+]1[O-]
inactive: [1] 19.8% | [2] -2.45% | [3] -1.1% | [4] 17.4% | [5] 0.8% | [6] 1.8%

O=C(Nc1ccc(Cl)cc1[N+](=O)[O-])Oc1ccc(-c2ccccc2)cc1
inactive: [1] 23.4% | [2] 58.5% | [3] 48.1% | [4] 8.3% | [6] 66%
active: [5] 78.8%

C1=C(N2CCOCC2)/C(=C2\SC(=Nc3ccccc3)C(=Nc3ccccc3)N2c2ccccc2)CC1
inactive: [1] -5.8% | [2] -5.4% | [3] -7.65% | [4] 14.3% | [5] -5.35% | [6] -28.6%

Cc1cc(Cl)ccc1N1C(=O)C(=O)C(c2nc3ccccc3s2)/C(=N\NC(=O)c2ccccc2O)C1=O (stereo unspecified)
inactive: [1] -37.9% | [2] 0.45% | [3] -9.8% | [4] 10.8% | [5] -15.2% | [6] -14.9%

[C-]#[N+]N=P(c1ccccc1)(c1ccccc1)c1ccccc1
inactive: [1] -18% | [2] -20.8% | [3] -27.9% | [4] 3.2% | [5] -8.65% | [6] 5.65%

COC(=O)c1ccc(OC)cc1O
inactive: [1] 1.5% | [2] 1.8% | [3] -13.4% | [4] -19.9% | [5] 3.2% | [6] -2%

CC(=O)c1cc([N+](=O)[O-])c(O)cc1O
inactive: [1] 36.1% | [2] 2.25% | [3] 18.1% | [4] -16.8% | [5] 25.9% | [6] 41%

CCSCCOC(=S)Nc1ccccc1
inactive: [1] -6.25% | [2] -8.05% | [3] -4.9% | [4] 0.7% | [5] 4.25% | [6] 7.1%

COC(=O)C(=O)C(C(=O)C1=NS(=O)(=O)c2cc(S(N)(=O)=O)c(Cl)cc2N1)c1nc2ccc(C(=O)c3ccccc3)cc2[nH]c1=O (stereo unspecified)
inactive: [1] -9.7% | [2] -18.1% | [3] -18% | [4] 6% | [5] -19.9% | [6] -19.2%

CCc1cc2ccccc2oc1=O
inactive: [1] -1.1% | [2] 3.65% | [3] 0.1% | [4] -18.1% | [5] 1.55% | [6] -5.85%

O=[N+]([O-])c1ccc(I)c(I)c1
inactive: [1] -20.8% | [2] -3.8% | [3] 0.1% | [4] -43.2% | [5] -0.45% | [6] 7.85%

C1CCC2C(C1)CCCC2CC1CCCC2CCCCC21 (stereo unspecified)
inactive: [1] -11.2% | [2] 1.1% | [3] -10.3% | [4] -17.5% | [5] -9.05% | [6] -4.65%

Cc1ccc(S(=O)(=O)ON2C(=O)c3cccc4cc([N+](=O)[O-])cc(c34)C2=O)cc1
inactive: [1] 35.1% | [2] 45% | [3] 39.4% | [4] 17.4% | [5] -12.2% | [6] 8.65%

Cc1ccc(OC/C=C/c2ccc(C#N)cc2)cc1
inactive: [1] 2.55% | [2] 0.05% | [3] -4.15% | [4] -17.6% | [5] 1.8% | [6] -3%

CC(=O)n1nnc(CC#N)c1-c1ccccc1
inactive: [1] 20.4% | [2] 7.5% | [3] 2.65% | [4] 5.1% | [5] -23.2% | [6] -15.3%

COc1ccc(C(c2ccccc2)c2ccc(OC)cc2)cc1
inactive: [1] -7.95% | [2] -13% | [3] -12.9% | [4] -124% | [5] 37.7% | [6] 4.45%

COc1ccc2nc(N/N=C/C(C)=N/Nc3cc(C)c4cc(OC)ccc4n3)cc(C)c2c1
inactive: [1] -3% | [2] 4.8% | [3] -2% | [4] 3.4% | [5] 0.15% | [6] -23.2%

CCOC(=O)C(=CNC(=S)Nc1ccc(Cl)c(Cl)c1)C(=O)OCC
inactive: [1] 53.5% | [2] 39.5% | [3] 59.7% | [4] 45.6% | [5] 39% | [6] 67.5%

C[N+]([O-])(Cc1ccccc1)c1ccccc1 (stereo unspecified)
inactive: [1] -3.6% | [2] -16.3% | [3] -15.2% | [4] -20.9% | [5] -26.8% | [6] 1.75%

Cc1[nH]n(-c2ncc(C#N)c(=O)[nH]2)c(=O)c1CCO
inactive: [1] -8.75% | [2] -34.1% | [3] -16% | [4] -31.9% | [5] -11.8% | [6] -71.3%
